One sequence from article PMC7862700, “An all-to-all approach to the identification of sequence-specific readers for epigenetic DNA modifications on cytosine” can be followed below.

Common to all, as to experiment: DAPPL (digital affinity profiling via proximity ligation, sequencing); 10 mM Tris-HCl pH 7.5, 50 mM NaCl, 1 mM DTT, 4% glycerol, room temperature, 30 min; GST-TFs on glutathione beads, 16-mer random dsDNA library, 0.1% formaldehyde crosslink after washing; high values mean tight binding
In assay [1] the target is T1, FEV (Homo sapiens, UniProt Q99581 1-238).
T1 sequence: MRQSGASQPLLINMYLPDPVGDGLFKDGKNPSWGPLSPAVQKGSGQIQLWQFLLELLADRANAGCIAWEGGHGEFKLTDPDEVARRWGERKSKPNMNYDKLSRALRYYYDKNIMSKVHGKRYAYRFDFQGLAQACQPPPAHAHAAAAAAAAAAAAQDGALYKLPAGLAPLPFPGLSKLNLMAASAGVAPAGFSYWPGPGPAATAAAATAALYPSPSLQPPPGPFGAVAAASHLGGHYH
Particulars: protein: recombinant; tags: N-terminal GST; dsDNA, one strand shown. In short, it runs like this:
(§1)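 Pools were built from human transcription factors expressed in yeast as GST fusions, captured on glutathione beads and DNA-barcoded, along with a tag-only sample. Incubation with 200 nmole of a 16-mer random double-stranded DNA library lasted 30 min at room temperature in Tris/NaCl/DTT/glycerol buffer, and was followed by washing, 0.1% formaldehyde crosslinking, proximity ligation, PCR amplification and Illumina NextSeq500 sequencing. Binding signal is the quotient of each hexamer's read frequency for a factor and its frequency for the tag-only sample.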

In assay [2] the target is ETV5 (Homo sapiens, UniProt P41161 1-510). Particulars: protein: recombinant; tags: N-terminal GST; dsDNA, one strand shown. In short, it runs like this:
as §1

Assay [3] deals with HSF1 (Homo sapiens, UniProt Q00613 1-529). The following applies: protein: recombinant; tags: N-terminal GST; chain copies: 3; dsDNA, one strand shown. In short, it runs like this:
as §1

The target in assay [4] is T2, SPIC (Homo sapiens, UniProt Q8N5J4 1-248).
T2 sequence: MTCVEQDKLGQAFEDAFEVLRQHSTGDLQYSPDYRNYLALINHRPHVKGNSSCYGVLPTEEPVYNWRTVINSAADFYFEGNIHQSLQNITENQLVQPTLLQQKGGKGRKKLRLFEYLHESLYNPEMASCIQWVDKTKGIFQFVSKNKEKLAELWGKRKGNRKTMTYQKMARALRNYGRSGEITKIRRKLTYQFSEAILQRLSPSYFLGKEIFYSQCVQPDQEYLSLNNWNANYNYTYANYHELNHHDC
Particulars: protein: recombinant; tags: N-terminal GST; dsDNA, one strand shown. In short, it runs like this: as §1

Assay [5] concerns the target ELF4 (Homo sapiens, UniProt Q99607 1-663). Particulars: protein: recombinant; tags: N-terminal GST; dsDNA, one strand shown. In short, it runs like this: as §1
In assay [6] the target is T3, ELK4 (Homo sapiens, UniProt P28324-2 1-405).
T3 sequence: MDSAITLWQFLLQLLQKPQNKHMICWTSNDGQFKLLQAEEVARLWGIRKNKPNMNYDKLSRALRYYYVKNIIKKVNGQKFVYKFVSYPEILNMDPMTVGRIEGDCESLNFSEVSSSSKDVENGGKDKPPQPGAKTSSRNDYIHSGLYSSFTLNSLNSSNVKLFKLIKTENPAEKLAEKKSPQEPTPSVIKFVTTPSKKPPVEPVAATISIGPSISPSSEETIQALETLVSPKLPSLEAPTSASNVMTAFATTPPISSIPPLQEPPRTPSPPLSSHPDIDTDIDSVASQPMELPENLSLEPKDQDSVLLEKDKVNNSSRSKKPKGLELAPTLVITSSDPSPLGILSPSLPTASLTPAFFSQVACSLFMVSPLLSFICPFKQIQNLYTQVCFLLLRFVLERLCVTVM
The following applies: protein: recombinant; tags: N-terminal GST; dsDNA, one strand shown. In short, it runs like this: as §1

In assay [7] the target is T4, ETV2 (Homo sapiens, UniProt O00321 1-342).
T4 sequence: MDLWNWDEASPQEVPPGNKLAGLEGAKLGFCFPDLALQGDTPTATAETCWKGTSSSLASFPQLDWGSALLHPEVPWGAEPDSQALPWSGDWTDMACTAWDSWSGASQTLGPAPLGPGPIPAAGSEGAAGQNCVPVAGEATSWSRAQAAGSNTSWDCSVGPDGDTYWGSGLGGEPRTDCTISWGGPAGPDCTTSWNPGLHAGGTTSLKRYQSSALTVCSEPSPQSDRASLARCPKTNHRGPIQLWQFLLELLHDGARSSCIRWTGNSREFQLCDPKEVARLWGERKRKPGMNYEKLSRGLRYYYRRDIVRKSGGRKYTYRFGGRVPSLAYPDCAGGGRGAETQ
The following applies: protein: recombinant; tags: N-terminal GST; dsDNA, one strand shown. In short, it runs like this:
as §1

Assay [8] addresses T5, ELF3 (Homo sapiens, UniProt P78545 1-371).
T5 sequence: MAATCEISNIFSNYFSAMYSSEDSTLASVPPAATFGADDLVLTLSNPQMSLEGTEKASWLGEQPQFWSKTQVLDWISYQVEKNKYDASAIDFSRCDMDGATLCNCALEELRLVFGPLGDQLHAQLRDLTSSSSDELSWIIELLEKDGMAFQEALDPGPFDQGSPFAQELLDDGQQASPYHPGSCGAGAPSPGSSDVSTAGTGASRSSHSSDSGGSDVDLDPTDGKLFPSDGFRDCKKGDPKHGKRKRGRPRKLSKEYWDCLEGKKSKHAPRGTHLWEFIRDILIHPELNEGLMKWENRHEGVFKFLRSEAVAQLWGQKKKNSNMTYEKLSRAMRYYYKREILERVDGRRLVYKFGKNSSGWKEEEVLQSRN
The following applies: protein: recombinant; tags: N-terminal GST; dsDNA, one strand shown. In short, it runs like this: as §1

In assay [9] the target is CRX (Homo sapiens, UniProt O43186 1-299). Particulars: protein: recombinant; tags: N-terminal GST; dsDNA, one strand shown. In short, it runs like this:
as §1

Assay [10] has as its target ETV1 (Homo sapiens, UniProt P50549 1-477). The following applies: protein: recombinant; tags: N-terminal GST; dsDNA, one strand shown. In short, it runs like this: as §1
Assay [11] has as its target T6, ERF (Homo sapiens, UniProt P50548 1-548).
T6 sequence: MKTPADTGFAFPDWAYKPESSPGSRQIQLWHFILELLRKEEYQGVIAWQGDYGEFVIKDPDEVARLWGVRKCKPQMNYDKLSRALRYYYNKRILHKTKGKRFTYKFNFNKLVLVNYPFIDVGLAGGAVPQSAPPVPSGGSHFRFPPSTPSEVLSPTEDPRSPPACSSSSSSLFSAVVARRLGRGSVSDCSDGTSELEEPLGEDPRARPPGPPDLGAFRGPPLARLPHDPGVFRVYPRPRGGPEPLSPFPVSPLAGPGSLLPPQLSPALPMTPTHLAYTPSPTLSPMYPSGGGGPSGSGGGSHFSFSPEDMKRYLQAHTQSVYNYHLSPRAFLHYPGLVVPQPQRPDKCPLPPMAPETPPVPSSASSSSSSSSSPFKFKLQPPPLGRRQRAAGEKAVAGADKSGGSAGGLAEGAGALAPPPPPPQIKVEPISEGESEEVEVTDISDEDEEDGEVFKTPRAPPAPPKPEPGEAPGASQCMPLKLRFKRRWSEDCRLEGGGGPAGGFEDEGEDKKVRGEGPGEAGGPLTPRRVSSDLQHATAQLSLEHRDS
Particulars: protein: recombinant; tags: N-terminal GST; dsDNA, one strand shown. In short, it runs like this:
as §1

In assay [12] the target is T7, ETV3L (Homo sapiens, UniProt Q6ZN32 1-361).
T7 sequence: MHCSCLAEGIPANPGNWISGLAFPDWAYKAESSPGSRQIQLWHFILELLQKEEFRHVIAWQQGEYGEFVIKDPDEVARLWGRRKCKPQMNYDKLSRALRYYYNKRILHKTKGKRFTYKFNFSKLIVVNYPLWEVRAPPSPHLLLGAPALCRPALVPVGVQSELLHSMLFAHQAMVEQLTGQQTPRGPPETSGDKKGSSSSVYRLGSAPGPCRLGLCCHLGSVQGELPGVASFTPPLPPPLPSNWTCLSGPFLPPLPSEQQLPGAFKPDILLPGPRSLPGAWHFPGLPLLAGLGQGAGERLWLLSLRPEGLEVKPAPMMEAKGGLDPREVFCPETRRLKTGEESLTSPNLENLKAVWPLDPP
Particulars: protein: recombinant; tags: N-terminal GST; dsDNA, one strand shown. In short, it runs like this:
as §1

Assay [13] deals with T8, ETS2 (Homo sapiens, UniProt P15036 1-469).
T8 sequence: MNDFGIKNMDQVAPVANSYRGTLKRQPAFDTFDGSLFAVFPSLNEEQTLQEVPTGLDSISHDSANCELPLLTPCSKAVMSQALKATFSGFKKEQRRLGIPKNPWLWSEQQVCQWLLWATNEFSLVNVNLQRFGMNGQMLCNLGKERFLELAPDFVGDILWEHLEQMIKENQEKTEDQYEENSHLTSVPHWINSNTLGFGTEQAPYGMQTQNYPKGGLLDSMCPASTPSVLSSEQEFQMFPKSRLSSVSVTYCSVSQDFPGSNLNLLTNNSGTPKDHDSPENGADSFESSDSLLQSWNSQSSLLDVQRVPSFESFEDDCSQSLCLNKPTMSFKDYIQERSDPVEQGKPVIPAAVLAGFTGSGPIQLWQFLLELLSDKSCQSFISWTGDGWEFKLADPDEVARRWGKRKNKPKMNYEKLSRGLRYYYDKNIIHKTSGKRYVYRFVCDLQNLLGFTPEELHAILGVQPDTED
Particulars: protein: recombinant; tags: N-terminal GST; dsDNA, one strand shown. In short, it runs like this:
as §1

For assay [14], the target named is T9, SPDEF (Homo sapiens, UniProt O95238 1-335).
T9 sequence: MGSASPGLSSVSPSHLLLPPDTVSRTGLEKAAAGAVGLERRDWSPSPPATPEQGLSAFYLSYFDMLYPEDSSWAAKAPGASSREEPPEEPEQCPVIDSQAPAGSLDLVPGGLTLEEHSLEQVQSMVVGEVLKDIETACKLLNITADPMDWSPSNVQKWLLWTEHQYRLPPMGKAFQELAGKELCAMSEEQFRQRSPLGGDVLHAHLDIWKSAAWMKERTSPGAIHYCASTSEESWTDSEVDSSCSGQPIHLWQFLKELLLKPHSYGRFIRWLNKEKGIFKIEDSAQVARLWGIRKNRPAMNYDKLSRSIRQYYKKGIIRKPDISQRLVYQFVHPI
Particulars: protein: recombinant; tags: N-terminal GST; dsDNA, one strand shown. In short, it runs like this:
as §1

Assay [15] deals with T10, ETV7 (Homo sapiens, UniProt Q9Y603 1-341).
T10 sequence: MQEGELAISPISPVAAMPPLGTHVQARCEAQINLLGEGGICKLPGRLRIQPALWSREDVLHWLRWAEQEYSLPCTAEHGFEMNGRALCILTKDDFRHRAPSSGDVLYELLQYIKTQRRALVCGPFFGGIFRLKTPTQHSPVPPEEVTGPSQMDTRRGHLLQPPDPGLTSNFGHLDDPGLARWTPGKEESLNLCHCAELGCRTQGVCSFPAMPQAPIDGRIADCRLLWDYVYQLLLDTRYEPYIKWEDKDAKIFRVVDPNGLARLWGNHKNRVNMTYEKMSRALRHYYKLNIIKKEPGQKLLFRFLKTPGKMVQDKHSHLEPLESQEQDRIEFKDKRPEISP
The following applies: protein: recombinant; tags: N-terminal GST; dsDNA, one strand shown. In short, it runs like this:
as §1

Assay [16] addresses T11, ELF5 (Homo sapiens, UniProt Q9UKW6-2 1-255).
T11 sequence: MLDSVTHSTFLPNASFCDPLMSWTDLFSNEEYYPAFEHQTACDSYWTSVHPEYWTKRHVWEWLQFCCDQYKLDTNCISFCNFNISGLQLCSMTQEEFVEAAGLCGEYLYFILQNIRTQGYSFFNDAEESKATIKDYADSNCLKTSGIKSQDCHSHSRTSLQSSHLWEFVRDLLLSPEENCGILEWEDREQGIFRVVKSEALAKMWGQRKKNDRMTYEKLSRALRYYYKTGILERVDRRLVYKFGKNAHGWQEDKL
The following applies: protein: recombinant; tags: N-terminal GST; dsDNA, one strand shown. In short, it runs like this: as §1

Assay [17] addresses T12, ETV3 (Homo sapiens, UniProt P41162-2 1-143).
T12 sequence: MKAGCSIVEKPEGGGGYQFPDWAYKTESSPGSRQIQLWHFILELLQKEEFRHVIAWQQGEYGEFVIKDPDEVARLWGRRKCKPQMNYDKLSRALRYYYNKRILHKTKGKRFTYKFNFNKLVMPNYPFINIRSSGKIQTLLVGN
The following applies: protein: recombinant; tags: N-terminal GST; dsDNA, one strand shown. In short, it runs like this: as §1

Assay [18] has as its target ETV6 (Homo sapiens, UniProt P41212 1-452). The following applies: protein: recombinant; tags: N-terminal GST; dsDNA, one strand shown. In short, it runs like this:
as §1

Sequence of CRX (O43186 whole entry): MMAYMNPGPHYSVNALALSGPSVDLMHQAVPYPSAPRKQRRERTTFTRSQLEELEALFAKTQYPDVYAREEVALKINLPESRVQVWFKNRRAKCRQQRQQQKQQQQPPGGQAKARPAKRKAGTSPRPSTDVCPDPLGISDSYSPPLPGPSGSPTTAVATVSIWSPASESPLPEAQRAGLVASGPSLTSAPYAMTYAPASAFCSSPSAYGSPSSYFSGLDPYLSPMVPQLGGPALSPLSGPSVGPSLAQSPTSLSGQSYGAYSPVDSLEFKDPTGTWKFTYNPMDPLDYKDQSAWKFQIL
Sequence of ETV6 (P41212 whole entry): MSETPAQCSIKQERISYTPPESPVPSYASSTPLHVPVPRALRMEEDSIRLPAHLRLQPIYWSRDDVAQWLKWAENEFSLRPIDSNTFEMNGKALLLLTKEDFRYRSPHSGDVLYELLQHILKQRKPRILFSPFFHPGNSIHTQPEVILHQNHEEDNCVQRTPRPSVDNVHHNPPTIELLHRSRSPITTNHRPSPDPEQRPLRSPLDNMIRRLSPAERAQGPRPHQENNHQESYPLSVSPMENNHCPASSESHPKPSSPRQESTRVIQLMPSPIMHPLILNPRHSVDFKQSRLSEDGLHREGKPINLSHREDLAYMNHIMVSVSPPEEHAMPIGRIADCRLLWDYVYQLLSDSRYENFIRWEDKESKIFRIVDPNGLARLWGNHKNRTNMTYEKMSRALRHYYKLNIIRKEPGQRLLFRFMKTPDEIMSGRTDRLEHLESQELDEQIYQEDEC
Sequence of HSF1 (Q00613 whole entry): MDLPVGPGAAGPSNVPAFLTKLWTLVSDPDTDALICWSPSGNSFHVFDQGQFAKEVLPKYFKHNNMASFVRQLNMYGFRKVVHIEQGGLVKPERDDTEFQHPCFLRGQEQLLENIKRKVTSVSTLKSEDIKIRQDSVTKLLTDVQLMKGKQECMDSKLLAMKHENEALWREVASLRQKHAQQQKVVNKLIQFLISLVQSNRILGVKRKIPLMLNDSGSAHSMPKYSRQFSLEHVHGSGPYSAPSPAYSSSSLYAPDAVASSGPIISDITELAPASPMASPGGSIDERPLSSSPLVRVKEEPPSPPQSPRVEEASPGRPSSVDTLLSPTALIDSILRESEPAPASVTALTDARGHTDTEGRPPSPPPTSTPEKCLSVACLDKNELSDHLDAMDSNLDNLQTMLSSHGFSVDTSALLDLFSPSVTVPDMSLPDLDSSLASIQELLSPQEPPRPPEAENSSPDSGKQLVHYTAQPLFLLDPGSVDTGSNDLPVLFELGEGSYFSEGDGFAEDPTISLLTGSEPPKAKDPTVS
Sequence of ETV5 (P41161 whole entry): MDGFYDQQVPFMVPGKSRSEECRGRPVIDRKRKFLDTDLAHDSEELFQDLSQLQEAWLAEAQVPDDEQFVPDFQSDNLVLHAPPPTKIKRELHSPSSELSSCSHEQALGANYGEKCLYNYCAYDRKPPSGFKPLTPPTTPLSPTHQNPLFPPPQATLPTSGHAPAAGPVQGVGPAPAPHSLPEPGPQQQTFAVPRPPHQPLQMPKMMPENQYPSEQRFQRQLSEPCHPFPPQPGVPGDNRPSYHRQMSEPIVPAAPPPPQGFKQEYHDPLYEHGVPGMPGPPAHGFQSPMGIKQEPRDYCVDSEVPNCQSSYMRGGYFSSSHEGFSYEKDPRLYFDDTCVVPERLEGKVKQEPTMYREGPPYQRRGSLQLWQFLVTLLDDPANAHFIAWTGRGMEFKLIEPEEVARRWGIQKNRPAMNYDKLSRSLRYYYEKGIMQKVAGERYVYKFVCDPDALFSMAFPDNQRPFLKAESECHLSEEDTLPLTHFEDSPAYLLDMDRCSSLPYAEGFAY
Sequence of ELF4 (Q99607 whole entry): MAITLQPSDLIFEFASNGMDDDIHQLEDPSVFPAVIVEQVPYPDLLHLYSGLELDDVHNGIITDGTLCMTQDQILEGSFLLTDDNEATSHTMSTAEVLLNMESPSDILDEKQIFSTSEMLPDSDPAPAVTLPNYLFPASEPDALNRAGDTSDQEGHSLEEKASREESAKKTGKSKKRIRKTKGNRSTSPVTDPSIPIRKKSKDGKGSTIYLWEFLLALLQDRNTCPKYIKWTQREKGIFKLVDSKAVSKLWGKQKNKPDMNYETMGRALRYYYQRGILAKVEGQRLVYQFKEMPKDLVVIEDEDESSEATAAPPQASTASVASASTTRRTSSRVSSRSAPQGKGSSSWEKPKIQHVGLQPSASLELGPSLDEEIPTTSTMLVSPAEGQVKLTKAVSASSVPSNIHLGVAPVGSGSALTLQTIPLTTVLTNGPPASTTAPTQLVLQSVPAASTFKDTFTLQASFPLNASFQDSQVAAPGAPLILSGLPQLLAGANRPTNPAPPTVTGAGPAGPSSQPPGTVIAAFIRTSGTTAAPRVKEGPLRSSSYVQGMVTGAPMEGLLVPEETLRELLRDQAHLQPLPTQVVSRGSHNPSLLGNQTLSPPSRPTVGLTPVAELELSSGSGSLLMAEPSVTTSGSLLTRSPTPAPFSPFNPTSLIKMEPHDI
Sequence of ETV1 (P50549 whole entry): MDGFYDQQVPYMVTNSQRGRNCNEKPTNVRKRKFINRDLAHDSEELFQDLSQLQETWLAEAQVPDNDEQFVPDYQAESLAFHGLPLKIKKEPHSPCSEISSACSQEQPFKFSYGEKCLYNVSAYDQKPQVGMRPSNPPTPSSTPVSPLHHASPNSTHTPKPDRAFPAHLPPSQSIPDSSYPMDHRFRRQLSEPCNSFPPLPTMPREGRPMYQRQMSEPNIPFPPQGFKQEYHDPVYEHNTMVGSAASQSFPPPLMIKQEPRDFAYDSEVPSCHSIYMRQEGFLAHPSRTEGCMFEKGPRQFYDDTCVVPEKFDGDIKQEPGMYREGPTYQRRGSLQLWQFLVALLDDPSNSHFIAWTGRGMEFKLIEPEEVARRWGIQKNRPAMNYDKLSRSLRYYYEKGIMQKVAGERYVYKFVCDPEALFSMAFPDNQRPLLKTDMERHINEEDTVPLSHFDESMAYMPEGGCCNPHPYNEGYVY

Take GCTCAA: the binding signal is 1.07 fold enrichment (6-mer frequency, TF over GST control) in assay [1]; 1.12 fold enrichment (6-mer frequency, TF over GST control) in [2]; 1.16 fold enrichment (6-mer frequency, TF over GST control) in assay [3]; 1.19 fold enrichment (6-mer frequency, TF over GST control) in assay [4]; 1.16 fold enrichment (6-mer frequency, TF over GST control) in assay [5]; 1.03 fold enrichment (6-mer frequency, TF over GST control) in assay [6]. The binding signal was 1.1 fold enrichment (6-mer frequency, TF over GST control) in [7]; 1.11 fold enrichment (6-mer frequency, TF over GST control) in assay [8]; 1.31 fold enrichment (6-mer frequency, TF over GST control) in assay [9]; 1.1 fold enrichment (6-mer frequency, TF over GST control) in [10]; 1.08 fold enrichment (6-mer frequency, TF over GST control) in assay [11]; 1.13 fold enrichment (6-mer frequency, TF over GST control) in assay [12]. Moreover, the binding signal in assay [13] is 1.11 fold enrichment (6-mer frequency, TF over GST control); in assay [14], 1.04 fold enrichment (6-mer frequency, TF over GST control); in assay [15] it was 1.16 fold enrichment (6-mer frequency, TF over GST control); in assay [16], 1 fold enrichment (6-mer frequency, TF over GST control); in assay [17], 1.04 fold enrichment (6-mer frequency, TF over GST control); in assay [18], 1.1 fold enrichment (6-mer frequency, TF over GST control).
